Source: the supplement of paper PMC11732987, “Enantioselective OTUD7B fragment discovery through chemoproteomics screening and high-throughput optimisation” (Communications Chemistry, 2025)

Assays:
Experiment in all cases: log2 ratio of Biotin-Ahx-Ub-VS probe labelling (fragment/DMSO); higher = less target engagement (more negative = stronger competition), active = hit call of the paper (q ≤ 0.05, log2 ratio ≤ -1)
Details in all cases: compound concentration: 200 uM; treatment time: 3 h
USP9X = USP9X (UniProt Q93008)
How it was run: (§1)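 In triplicate, 495 µg of HEK293T lysate per sample was incubated with fragment at 200 µM or vehicle for 3 h. Biotin-Ahx-Ub-VS was then added to 0.5 µM final for 1 h, and labelled DUBs were captured with NeutrAvidin, digested with LysC and trypsin, and measured by diaPASEF LC-MS/MS. Data are average log2 fragment/vehicle ratios by unpaired t-test from global-median-normalised Spectronaut label-free quantities, restricted to proteins with ≥2 unique peptides.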

UniProt O00487 = target: UniProt O00487
UniProt O00487, sequence (O00487 whole entry): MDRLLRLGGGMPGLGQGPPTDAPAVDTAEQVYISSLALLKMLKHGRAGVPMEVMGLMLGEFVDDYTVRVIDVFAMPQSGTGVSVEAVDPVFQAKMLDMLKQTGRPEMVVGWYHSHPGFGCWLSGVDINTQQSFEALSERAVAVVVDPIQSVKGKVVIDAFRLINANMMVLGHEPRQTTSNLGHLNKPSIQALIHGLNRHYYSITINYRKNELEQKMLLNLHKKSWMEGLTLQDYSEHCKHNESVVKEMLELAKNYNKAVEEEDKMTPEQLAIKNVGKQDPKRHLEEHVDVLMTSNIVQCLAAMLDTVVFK
How it was run: as §1

UniProt O00507 = target: UniProt O00507
UniProt O00507, sequence (O00507 whole entry): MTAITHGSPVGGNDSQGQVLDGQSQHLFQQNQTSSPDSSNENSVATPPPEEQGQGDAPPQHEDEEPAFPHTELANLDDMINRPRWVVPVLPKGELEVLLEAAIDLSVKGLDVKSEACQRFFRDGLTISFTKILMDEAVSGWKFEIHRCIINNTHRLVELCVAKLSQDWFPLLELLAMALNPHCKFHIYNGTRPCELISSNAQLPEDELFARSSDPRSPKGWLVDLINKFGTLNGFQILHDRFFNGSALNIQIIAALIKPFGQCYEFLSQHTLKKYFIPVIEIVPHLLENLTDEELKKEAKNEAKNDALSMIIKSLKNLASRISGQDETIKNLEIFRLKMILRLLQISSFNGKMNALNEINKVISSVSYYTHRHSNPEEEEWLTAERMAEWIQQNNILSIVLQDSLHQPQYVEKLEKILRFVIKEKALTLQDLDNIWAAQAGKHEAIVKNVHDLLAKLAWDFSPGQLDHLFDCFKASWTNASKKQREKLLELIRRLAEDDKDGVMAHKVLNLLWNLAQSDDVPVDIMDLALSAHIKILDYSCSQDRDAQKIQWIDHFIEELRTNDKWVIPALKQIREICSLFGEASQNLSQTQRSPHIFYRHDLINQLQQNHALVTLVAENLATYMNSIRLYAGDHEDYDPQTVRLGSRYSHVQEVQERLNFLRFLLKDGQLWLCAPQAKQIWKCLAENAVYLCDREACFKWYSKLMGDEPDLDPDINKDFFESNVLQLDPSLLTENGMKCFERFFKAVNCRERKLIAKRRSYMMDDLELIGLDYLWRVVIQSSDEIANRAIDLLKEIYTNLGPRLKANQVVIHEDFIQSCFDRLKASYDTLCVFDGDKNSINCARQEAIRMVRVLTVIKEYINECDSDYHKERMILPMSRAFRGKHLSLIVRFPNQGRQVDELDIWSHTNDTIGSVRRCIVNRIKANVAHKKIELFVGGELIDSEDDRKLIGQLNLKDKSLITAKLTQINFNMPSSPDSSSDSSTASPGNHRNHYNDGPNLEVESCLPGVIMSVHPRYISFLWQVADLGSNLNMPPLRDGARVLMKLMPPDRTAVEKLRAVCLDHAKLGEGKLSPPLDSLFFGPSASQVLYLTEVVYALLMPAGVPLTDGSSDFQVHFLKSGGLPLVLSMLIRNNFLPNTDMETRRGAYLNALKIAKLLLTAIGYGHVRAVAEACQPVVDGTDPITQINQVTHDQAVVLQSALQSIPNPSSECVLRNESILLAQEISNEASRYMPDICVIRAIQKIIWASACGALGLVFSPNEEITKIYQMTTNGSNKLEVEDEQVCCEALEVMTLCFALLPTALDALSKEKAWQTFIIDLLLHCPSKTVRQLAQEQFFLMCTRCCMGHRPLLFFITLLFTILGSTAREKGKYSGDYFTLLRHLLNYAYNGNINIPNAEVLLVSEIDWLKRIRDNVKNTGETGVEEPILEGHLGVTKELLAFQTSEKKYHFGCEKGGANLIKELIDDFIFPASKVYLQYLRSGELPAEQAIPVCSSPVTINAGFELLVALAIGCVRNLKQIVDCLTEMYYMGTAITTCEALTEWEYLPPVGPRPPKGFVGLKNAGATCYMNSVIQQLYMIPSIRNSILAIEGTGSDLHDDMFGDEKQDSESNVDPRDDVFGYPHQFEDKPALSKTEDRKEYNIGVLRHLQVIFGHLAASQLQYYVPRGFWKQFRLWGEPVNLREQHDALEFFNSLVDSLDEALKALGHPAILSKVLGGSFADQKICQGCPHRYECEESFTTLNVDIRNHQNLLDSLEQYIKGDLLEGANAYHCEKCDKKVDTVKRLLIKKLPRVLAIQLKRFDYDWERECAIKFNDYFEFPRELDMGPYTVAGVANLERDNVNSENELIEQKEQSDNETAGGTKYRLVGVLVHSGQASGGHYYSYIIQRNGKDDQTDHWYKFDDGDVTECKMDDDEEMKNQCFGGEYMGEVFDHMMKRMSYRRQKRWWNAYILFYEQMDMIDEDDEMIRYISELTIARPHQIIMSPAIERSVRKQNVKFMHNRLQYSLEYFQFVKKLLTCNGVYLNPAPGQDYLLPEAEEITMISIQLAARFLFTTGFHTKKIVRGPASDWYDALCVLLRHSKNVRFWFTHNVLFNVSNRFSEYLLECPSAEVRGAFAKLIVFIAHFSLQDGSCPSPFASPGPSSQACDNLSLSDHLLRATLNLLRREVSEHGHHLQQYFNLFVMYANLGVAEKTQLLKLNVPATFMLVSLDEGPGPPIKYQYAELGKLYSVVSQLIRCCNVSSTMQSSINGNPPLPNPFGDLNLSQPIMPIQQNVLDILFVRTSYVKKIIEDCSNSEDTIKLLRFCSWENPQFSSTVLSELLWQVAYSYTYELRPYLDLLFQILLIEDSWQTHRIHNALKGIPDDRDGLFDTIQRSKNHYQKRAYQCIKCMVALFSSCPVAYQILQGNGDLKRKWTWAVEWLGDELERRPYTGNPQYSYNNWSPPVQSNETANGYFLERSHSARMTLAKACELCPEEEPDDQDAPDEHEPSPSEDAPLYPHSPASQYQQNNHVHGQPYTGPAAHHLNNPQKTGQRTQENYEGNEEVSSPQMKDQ
How it was run: as §1

UniProt P51784 = target: UniProt P51784
UniProt P51784, sequence (P51784 whole entry): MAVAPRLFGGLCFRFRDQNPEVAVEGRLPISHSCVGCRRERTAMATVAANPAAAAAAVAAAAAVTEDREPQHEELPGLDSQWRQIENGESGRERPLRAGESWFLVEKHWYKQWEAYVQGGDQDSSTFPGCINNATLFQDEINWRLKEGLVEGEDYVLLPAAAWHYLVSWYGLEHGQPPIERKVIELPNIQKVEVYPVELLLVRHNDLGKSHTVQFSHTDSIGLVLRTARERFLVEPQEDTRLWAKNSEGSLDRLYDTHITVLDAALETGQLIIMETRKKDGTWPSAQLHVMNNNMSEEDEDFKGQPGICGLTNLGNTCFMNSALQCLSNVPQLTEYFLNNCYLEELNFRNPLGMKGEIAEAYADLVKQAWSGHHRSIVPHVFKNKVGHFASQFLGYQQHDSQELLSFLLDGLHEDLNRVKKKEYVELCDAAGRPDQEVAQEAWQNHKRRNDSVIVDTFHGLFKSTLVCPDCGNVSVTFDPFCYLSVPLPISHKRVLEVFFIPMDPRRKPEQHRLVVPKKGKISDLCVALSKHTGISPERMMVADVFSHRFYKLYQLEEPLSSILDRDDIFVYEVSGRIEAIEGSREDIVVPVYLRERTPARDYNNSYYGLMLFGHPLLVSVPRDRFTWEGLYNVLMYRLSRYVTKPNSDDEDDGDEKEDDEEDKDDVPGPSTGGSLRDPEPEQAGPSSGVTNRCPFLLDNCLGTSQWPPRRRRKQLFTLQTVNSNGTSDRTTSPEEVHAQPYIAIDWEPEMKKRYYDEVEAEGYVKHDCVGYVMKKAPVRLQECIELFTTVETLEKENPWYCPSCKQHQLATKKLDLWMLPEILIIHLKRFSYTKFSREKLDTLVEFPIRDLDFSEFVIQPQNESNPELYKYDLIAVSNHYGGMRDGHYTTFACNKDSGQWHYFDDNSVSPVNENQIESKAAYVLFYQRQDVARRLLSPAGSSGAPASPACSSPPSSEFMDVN
How it was run: as §1

UniProt Q5T2D3 = target: T1, UniProt Q5T2D3
T1 sequence (whole entry): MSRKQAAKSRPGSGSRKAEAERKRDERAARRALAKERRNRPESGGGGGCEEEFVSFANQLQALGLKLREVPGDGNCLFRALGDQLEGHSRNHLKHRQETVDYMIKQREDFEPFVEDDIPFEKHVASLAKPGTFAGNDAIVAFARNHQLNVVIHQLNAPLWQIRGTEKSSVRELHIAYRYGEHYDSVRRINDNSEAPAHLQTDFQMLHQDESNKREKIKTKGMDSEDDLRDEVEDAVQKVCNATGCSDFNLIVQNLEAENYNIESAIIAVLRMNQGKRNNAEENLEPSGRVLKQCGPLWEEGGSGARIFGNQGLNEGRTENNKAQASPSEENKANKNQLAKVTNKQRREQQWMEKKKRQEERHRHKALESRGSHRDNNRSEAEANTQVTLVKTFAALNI
How it was run: as §1

UniProt Q8TE49 = target: T2, UniProt Q8TE49
T2 sequence (whole entry): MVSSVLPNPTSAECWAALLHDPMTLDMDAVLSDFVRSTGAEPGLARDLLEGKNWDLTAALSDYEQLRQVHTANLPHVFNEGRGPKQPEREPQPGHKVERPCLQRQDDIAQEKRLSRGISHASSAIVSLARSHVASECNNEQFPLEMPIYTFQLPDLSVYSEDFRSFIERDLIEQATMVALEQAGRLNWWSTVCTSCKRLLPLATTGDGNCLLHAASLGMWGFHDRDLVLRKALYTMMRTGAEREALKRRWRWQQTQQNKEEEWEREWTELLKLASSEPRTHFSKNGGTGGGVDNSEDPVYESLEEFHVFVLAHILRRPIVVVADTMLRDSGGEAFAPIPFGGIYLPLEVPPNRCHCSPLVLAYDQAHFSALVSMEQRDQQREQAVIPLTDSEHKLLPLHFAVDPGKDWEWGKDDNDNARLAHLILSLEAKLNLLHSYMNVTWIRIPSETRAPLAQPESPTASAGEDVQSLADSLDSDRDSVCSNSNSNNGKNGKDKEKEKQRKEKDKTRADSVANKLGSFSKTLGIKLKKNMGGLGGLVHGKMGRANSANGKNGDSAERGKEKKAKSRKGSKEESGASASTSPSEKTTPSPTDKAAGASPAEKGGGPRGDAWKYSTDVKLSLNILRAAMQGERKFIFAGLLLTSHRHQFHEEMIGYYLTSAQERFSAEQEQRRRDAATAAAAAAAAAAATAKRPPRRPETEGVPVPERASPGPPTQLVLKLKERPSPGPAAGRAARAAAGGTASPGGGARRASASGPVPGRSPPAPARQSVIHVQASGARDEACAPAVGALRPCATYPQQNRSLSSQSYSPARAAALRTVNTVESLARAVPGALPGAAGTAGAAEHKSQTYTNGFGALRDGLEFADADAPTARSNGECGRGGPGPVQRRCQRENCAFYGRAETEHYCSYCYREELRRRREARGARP
How it was run: as §1

UniProt Q9P2H5 = target: T3, UniProt Q9P2H5
T3 sequence (whole entry): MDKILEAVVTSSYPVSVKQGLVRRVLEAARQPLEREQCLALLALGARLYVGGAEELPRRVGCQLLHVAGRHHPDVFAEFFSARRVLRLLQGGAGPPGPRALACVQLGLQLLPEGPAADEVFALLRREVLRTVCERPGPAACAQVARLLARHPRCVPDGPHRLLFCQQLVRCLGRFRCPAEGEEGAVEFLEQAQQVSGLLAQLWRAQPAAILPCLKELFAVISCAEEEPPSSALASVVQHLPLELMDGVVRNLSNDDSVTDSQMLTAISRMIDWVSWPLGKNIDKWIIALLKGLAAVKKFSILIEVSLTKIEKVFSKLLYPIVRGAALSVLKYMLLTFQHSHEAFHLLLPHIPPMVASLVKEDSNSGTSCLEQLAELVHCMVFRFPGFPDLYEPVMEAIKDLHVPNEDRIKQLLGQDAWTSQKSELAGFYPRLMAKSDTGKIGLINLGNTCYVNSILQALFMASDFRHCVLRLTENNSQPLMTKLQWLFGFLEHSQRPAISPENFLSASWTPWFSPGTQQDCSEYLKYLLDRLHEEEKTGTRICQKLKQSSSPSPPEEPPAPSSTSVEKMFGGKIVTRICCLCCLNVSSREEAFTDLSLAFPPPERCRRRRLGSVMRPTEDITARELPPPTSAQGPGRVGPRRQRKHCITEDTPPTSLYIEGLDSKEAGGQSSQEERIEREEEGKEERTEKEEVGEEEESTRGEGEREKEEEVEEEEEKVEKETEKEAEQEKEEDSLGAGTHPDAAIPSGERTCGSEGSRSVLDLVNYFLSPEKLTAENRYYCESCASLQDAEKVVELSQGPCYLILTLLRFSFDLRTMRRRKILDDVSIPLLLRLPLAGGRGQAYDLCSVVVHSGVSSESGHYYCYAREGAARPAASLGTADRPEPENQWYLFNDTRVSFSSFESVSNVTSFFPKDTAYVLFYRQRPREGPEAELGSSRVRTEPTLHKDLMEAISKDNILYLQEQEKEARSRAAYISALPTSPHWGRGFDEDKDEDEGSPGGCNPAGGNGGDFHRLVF
How it was run: as §1

UniProt Q9UGI0 = target: T4, UniProt Q9UGI0
T4 sequence (whole entry): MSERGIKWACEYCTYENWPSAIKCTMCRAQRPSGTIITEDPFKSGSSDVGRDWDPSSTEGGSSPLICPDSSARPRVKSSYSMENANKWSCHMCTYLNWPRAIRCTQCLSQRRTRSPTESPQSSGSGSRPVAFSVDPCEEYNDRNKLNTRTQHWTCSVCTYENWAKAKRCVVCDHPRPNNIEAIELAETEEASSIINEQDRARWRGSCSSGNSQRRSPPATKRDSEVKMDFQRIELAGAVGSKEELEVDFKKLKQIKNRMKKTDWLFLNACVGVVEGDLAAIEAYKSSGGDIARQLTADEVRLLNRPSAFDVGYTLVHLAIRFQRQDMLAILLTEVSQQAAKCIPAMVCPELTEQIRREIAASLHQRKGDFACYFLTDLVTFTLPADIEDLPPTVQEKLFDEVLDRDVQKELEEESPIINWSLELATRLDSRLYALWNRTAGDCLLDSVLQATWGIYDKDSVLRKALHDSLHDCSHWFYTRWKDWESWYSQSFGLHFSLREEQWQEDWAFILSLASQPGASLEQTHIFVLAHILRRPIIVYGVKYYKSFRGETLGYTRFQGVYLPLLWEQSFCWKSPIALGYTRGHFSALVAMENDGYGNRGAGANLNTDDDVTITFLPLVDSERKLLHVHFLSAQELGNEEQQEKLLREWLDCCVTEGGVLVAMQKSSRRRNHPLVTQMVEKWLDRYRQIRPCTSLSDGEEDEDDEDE
How it was run: as §1

YOD1 = target: T5, YOD1 (UniProt Q5VVQ6)
T5 sequence (whole entry): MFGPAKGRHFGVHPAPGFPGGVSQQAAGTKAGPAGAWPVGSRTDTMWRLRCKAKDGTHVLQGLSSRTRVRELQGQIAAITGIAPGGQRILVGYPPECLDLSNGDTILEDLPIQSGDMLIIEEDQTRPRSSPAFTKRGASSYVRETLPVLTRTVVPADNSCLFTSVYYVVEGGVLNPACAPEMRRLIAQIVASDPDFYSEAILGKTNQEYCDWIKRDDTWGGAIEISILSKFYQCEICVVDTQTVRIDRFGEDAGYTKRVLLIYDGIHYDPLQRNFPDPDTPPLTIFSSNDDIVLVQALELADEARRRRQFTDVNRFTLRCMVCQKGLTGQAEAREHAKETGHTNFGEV
How it was run: as §1

Measured: log2 ratio of Biotin-Ahx-Ub-VS probe labelling

O=C(O)C1Cc2ccccc2CN1C(=O)CCl (centres undefined)
inactive: USP9X -0.449 | UniProt O00487 -0.262 | UniProt O00507 -0.298 | UniProt P51784 -0.0646 | UniProt Q5T2D3 -0.268 | UniProt Q8TE49 -0.664 | UniProt Q9P2H5 -0.394 | UniProt Q9UGI0 -0.642 | YOD1 -0.0629
